# PubChem BioAssay
# Where “and” joins values, the source holds several entries; their conditions need not be identical. Identical values can stand only once. Results filed as inconclusive are left out. For part of these data: Results with a measured potency or affinity are listed apart. Calls of active or inactive are those of the source. Unless noted, the rule behind the calls is not given here.
# Columns and labels:
# [1] = polyglutamine-triggered caspase-3 activation inhibitors, cell-based (AID 1583); conditions: polyglutamine-induced caspase-3 activation, cell assay; stronger effect = higher value;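 tested at 10 µM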
# [2] = suppressors of polyQ aggregation in yeast, 75Q-TubU reporter (AID 1593); conditions: Yeast 75Q polyglutamine aggregation reporter
# [3] = rescue of polyQ-huntingtin neuronal dysfunction in worms, whole organism, C. elegans mechanosensory neurons, N-terminal huntingtin (AID 1599); conditions: touch response, stronger effect = higher value
# [4] = inhibitors of mitochondrial cytochrome c release, biochemical, purified mitochondria (AID 1603); conditions: stronger effect = lower value;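 note: mouse liver mitochondria challenged with calcium chloride; signal normalized to the plate average as 100%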
# [5] = inhibitors of polyQ protein aggregation (AID 1604); conditions: polyglutamine-induced protein aggregation inhibition assay; stronger effect = higher value; tested at 2.5 µM
# [6] = enhancers of glutamate uptake in motor neurons, MN-1 cell line (AID 1612); conditions: MN-1 motor neuron cells, stronger effect = higher value;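 note: tested at 1 µM final; 0% = mean of DMSO vehicle wells on each plate; positive means more glutamate uptake than control and negative means less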
# [7] = reducers of polyQ inclusions in PC12 cells, cell-based, NGF-treated PC12, GFPQ80 (AID 1614); conditions: PC12 NGF-treated GFP-polyQ80 inclusion reduction;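 note: lower means fewer inclusions and 0 means no inclusions at all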
# [8] = suppressors of polyglutamine aggregation in yeast, 75Q-TubH (AID 1616); conditions: S. cerevisiae 75Q-TubH polyglutamine aggregation suppression; stronger effect = higher value
# [9] = circadian clock period modulators, cell-based, LOPAC library, luminescence reporter (AID 2774); conditions: circadian reporter cells, at 7 µM, actives lie on both sides;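 note: values are relative to mean of DMSO wells on each plate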
# [10] = test system: Hepatitis C virus NS3 helicase; assay: HCV NS3 helicase inhibitors, primary screen, biochemical, fluorescence polarization, LOPAC1280 library (AID 687035; in the data active = inhibition above about 37%); conditions: Purified HCV NS3 helicase, Cy5-dT15 ssDNA binding fluorescence polarization; stronger effect = higher value; concentration not given here
# [11] = Cy5 fluorescence quenching or enhancement artefacts, artefact control for HCV NS3 helicase inhibitor project, biochemical, LOPAC1280 (AID 687037); conditions: Cy5-DNA-NS3h complex fluorescence interference counterscreen
# [12] = test system: Aerobactin synthetase IucA (Klebsiella pneumoniae); assay: IucA aerobactin synthetase inhibitors, biochemical, Tocris library, absorbance (AID 1345561); conditions: purified IucA enzyme assay, absorbance (OD) read-out; stronger effect = lower value;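 tested at 8 µM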;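 note: 100% = enzyme without compound and 0% = no enzyme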
# [13] = test system: Aerobactin synthetase IucA (Klebsiella pneumoniae, hypervirulent); assay: IucA enzyme inhibition, biochemical, LOPAC library, absorbance readout (AID 1346212); conditions: IucA enzyme assay, absorbance (OD) readout; stronger effect = lower value;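 tested at 8 µM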;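 note: 100% = no compound wells and 0% = no enzyme wells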
# [14] = sensitizers of A549 cells to miR-34 induction, primary screen, imaging, A549 dox-inducible miR-34, nuclei and caspase counts (AID 1347080;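 active = compounds whose cell count with miR-34 switched on is under 0.7 times the count with it off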); conditions: A549 miR-34 inducible, Hoechst nuclei count, 48 h
# [15] = phospholipid biosynthesis inhibitors in animal cells, primary screen, cell-based, LOPAC library, screen 4 (AID 1347384); conditions: phospholipid biosynthesis inhibition screen, at 10 µM
# [16] = viability rescue of complex I mutant cybrids, primary screen, cell-based, galactose medium, ATP luminescence (AID 1645843;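 active = z-score of at least 1.8 in each of two replicates, scored against plate mean and spread of sample wells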;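 note: positive z means more ATP and so rescue of galactose-driven cybrid death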); conditions: complex I mutant cybrid cells, 72 h, stronger effect = higher value
# [17] = growth inhibition of DIPG glioma cells, dose response, cell-based, SU-DIPG-XVII, MIPE5.0, CellTiter-Glo, qHTS (AID 1347060; cut-off not given, nearly all actives have AC50 up to about 26 µM); conditions: SU-DIPG-XVII viability, CellTiter-Glo ATP luminescence
# [18] = growth inhibition of DIPG glioma cells, dose response, cell-based, SU-DIPG-XIII, MIPE4.0, CellTiter-Glo, qHTS (AID 1347061; cut-off not given, nearly all actives have AC50 up to about 37 µM;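 note: cells exposed to compound for 48 hours before readout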); conditions: SU-DIPG-XIII viability, CellTiter-Glo ATP luminescence
# [19] = growth inhibition of DIPG glioma cells, dose response, cell-based, SU-DIPG-IV, MIPE4.0, CellTiter-Glo, qHTS (AID 1347063; cut-off not given, nearly all actives have AC50 up to about 30 µM;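 note: compound exposure lasted 48 hours before the viability readout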); conditions: SU-DIPG-IV viability, CellTiter-Glo ATP luminescence
# [20] = growth inhibition of DIPG glioma cells, dose response, cell-based, SU-DIPG-XIII, MIPE5.0, CellTiter-Glo, qHTS (AID 1347064; cut-off not given, nearly all actives have AC50 up to about 23 µM); conditions: SU-DIPG-XIII viability, CellTiter-Glo ATP luminescence
# [21] = viability loss in pontine glioma line – cell-based, SU-DIPG-XXV, MIPE5.0, CellTiter-Glo, qHTS, dose response (AID 1347065; cut-off not given, nearly all actives have AC50 up to about 26 µM;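 note: cells exposed to compound for 48 hours before ATP readout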); conditions: CellTiter-Glo ATP luminescence
# [22] = SU-DIPG-VI glioma cell viability, MIPE4.0 library, CellTiter-Glo luminescence, qHTS (AID 1347066; cut-off not given, nearly all actives have AC50 up to about 30 µM;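 note: cells exposed to compound for 48 hours before readout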); conditions: CellTiter-Glo ATP luminescence
# [23] = SU-DIPG-XXV glioma cell viability, MIPE5.0 library, qHTS (AID 1347068; cut-off not given, nearly all actives have IC50 up to about 30 µM)
# [24] = survival rescue of mitochondrial mutant cells in low glucose, primary screen, MELAS cybrids, Rieske KO mouse fibroblasts, CellTiter-Glo (AID 1508586;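 active = mean z-score across replicates of 1.96 or higher in either the MELAS or the Rieske mutant cell line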;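 note: z relative to plate mean and SD of compound and empty wells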)
# [25] = target: ATP-dependent translocase ABCB1 (Homo sapiens) (UniProt P08183); assay: MDR1 (ABCB1) efflux transporter inhibition, cell-based (AID 377; in the data active = fluorescence slope change above about 50%); conditions: MDR1-expressing cells, fluorescent substrate accumulation slope; stronger effect = higher value; concentration not given here
# ATP-dependent translocase ABCB1 (Homo sapiens), sequence (P08183 whole entry, looked up): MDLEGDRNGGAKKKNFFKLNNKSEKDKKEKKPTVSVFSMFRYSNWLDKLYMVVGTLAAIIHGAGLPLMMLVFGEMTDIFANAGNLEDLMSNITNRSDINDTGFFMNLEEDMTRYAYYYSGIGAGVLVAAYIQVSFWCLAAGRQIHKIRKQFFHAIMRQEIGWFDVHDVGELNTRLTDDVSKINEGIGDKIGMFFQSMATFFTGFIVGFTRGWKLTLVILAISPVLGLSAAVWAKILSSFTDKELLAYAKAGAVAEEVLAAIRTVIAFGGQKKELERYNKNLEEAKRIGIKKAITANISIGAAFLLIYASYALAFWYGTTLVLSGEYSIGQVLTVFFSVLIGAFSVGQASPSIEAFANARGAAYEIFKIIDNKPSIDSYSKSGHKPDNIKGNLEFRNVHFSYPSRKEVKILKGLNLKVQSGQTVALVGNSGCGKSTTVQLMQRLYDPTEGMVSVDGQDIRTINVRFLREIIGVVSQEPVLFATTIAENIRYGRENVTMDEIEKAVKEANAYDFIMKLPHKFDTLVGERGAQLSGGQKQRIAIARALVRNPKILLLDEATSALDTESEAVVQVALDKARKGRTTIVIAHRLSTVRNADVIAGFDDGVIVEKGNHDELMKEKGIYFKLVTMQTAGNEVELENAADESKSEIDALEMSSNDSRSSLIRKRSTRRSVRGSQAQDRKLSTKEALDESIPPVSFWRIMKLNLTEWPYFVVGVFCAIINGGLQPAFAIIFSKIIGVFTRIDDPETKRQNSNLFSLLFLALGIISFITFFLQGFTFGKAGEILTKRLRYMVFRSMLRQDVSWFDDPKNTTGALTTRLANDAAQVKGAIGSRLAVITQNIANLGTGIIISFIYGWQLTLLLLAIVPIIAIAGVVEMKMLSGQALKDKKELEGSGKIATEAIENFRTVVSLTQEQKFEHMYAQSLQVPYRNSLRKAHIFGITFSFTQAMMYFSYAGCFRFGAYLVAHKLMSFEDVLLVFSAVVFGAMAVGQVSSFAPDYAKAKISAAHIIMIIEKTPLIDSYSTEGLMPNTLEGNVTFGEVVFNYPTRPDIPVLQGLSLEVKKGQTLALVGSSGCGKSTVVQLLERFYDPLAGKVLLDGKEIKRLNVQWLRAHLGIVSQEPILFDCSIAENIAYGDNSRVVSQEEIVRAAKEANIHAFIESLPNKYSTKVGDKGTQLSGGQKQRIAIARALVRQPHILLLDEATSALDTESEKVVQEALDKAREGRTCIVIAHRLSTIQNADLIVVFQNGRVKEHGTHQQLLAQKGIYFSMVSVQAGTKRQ
# [26] = hESC survival regulators, cell-based (AID 493140); conditions: human embryonic stem cell survival screen; stronger effect = higher value;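 note: cells exposed to compounds for four days before counting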
# [27] = liver-stage malaria parasite growth inhibition, primary screen, cell-based, HepG2, luciferase luminescence, HepG2 viability (AID 624349; in the data active = parasite load remaining mostly below about 12%, no sharp cut-off; inactive = mostly above about 10%;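 note: 100% = mean of DMSO negative control wells on the same plate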); conditions: P. berghei liver stage in HepG2, luciferase luminescence, concentration not given here; parasite load remaining: stronger effect = lower value; viability: measured here: HepG2 viability without parasites
# [28] = target: Mitogen-activated protein kinase 7 (Homo sapiens) (UniProt Q13164); assay: ERK5 transactivation activators in reporter cells, primary screen, cell-based, HTS (AID 1508626;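 active = luciferase signal above three times the same-plate solvent-only control wells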;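 note: luciferase driven by Gal4-ERK5 fusion binding five Gal4 sites before minimal TATA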); conditions: HeLa Gal4-ERK5 transactivation, 18 h, at 5 µM, stronger effect = higher value
# Mitogen-activated protein kinase 7 (Homo sapiens), sequence (Q13164 whole entry, looked up, the tested form may be a part): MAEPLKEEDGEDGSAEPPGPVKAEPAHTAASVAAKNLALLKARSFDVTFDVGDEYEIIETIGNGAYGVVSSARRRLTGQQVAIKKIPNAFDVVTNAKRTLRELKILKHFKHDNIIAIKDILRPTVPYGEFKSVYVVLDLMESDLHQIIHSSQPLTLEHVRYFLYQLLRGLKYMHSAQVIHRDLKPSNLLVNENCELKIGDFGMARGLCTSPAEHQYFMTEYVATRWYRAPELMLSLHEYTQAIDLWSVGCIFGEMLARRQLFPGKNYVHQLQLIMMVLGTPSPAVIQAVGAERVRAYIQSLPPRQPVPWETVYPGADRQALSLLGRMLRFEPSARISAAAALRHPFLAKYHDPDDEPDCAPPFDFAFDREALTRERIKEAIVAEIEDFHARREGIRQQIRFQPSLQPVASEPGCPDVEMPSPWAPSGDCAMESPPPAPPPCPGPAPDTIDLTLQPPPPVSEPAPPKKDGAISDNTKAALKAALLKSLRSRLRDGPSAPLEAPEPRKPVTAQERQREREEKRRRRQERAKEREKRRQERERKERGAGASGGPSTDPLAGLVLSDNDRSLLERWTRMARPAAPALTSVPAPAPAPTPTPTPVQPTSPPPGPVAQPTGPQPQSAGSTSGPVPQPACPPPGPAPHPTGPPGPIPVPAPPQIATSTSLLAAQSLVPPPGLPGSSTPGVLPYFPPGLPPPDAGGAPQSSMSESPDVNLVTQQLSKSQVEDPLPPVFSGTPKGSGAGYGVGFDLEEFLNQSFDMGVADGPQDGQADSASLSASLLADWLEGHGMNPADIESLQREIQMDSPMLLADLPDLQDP
# [29] = measured here: relative caspase fold change +Dox/-Dox
# [30] = measured here: total cells with miR-34 induction, stronger effect = lower value
# [31] = measured here: total cells without miR-34 induction
# [32] = stronger effect = lower value, cell number ratio, induced over uninduced
# [33] = MELAS cybrid survival, CellTiter-Glo 48 h, stronger effect = higher value
# [34] = Rieske KO mouse fibroblast survival, CellTiter-Glo 72 h
compound,measurement,setting,value
C[N+](C)(C)CC#CCN1CCCC1=O,inhibition,[1],23.8%
same,score,[2],1.29
same,rescue above control,[3],8.8
same,cytochrome c release ratio,[4],1.02
same,inhibition of aggregation,[5],53.5%
same,glutamate uptake change,[6],7.8%
same,inclusion score,[7],2
same,aggregation suppression score,[8],1.08
same,period change,[9],-0.1 h (inactive)
same,inhibition,[10],-1% (inactive)
same,fluorescence ratio (interference),[11],1 (inactive)
same,remaining activity,[12],124% (inactive)
same,remaining activity,[13],112% (inactive)
same,fold change,[14]; stronger effect = lower value,1.08 (inactive) and 0.881 (inactive)
same,fold change,[14]; [29],1.78 and 1.33
same,cell count,[14]; [30],9690 and 9120
same,cell count,[14]; [31],8970 and 10300
same,outcome,[15],inactive
same,z-score,[16],0.5 (inactive) and 0.575 (inactive)
C[C@H](N)Cn1ccc2cc(F)c(Cl)cc21,remaining activity,[12],103% (inactive)
same,fold change,[14]; [32],0.874 (inactive)
same,fold change,[14]; [29],1.05
same,cell count,[14]; [30],7990
same,cell count,[14]; [31],9140
same,z-score,[16],-0.575 (inactive)
Cc1cc(SCc2sc(-c3ccc(C(F)(F)F)c(F)c3)nc2C)ccc1OCC(=O)O,remaining activity,[12],88.1% (inactive)
same,outcome,[17],inactive
same,outcome,[18],inactive
same,outcome,[19],inactive
same,outcome,[20],inactive
same,outcome,[21],inactive
same,outcome,[22],inactive
same,outcome,[23],inactive
same,fold change,[14]; [32],0.896 (inactive) and 0.953 (inactive) and 0.869 (inactive)
same,fold change,[14]; [29],0.54 and 0.363 and 1.57
same,cell count,[14]; [30],5150 and 8510 and 7240
same,cell count,[14]; [31],5740 and 8930 and 8330
same,z-score,[24]; [33],-0.492 (inactive)
same,z-score,[24]; [34],-2.16
same,z-score,[16],1.59 (inactive)
Cc1o[nH]c(=O)c1CC(N)C(=O)O (stereo not drawn),period change,[9],-0.03 h (inactive)
same,inhibition,[10],-4% (inactive)
same,fluorescence ratio (interference),[11],0.9 (inactive)
same,remaining activity,[12],111% (inactive) and 121% (inactive)
same,fold change,[14]; [32],0.968 (inactive) and 0.976 (inactive) and 0.969 (inactive)
same,fold change,[14]; [29],1.08 and 0.707 and 0.956
same,cell count,[14]; [30],10200 and 8490 and 9480
same,cell count,[14]; [31],10500 and 8700 and 9780
same,outcome,[15],inactive
same,z-score,[16],0.295 (inactive) and -0.475 (inactive) and -0.075 (inactive)
c1ccc(CCCCN2CCC(c3ccccc3)CC2)cc1,remaining activity,[12],90.6% (inactive)
same,fold change,[14]; [32],0.976 (inactive)
same,fold change,[14]; [29],1.02
same,cell count,[14]; [30],8670
same,cell count,[14]; [31],8890
same,z-score,[16],0.375 (inactive)
CN1CCc2cc3c(cc2[C@H]1[C@@H]1OC(=O)c2c1ccc1c2OCO1)OCO3,fluorescence slope change,[25],0.5% (inactive)
same,inhibition,[1],-6.49%
same,score,[2],1.32
same,rescue above control,[3],3.46
same,cytochrome c release ratio,[4],0.82
same,inhibition of aggregation,[5],59.1%
same,glutamate uptake change,[6],4.35%
same,inclusion score,[7],1.5
same,aggregation suppression score,[8],0.931
same,period change,[9],0.03 h (inactive)
same,survival,[26],5.92 (inactive)
same,parasite load remaining,[27],65% (inactive) and 87.6% (inactive)
same,viability,[27],109% and 77.4%
same,remaining activity,[12],114% (inactive)
same,fold change,[14]; stronger effect = lower value,0.865 (inactive) and 0.821 (inactive) and 0.983 (inactive)
same,fold change,[14]; [29],1.2 and 0.761 and 1.26
same,cell count,[14]; [30],9130 and 8360 and 9120
same,cell count,[14]; [31],10600 and 10200 and 9280
same,z-score,[24]; [33],-0.206 (inactive)
same,z-score,[24]; [34],-0.158
same,luciferase signal,[28],44 AU (inactive)
same,z-score,[16],0.335 (inactive)
